Reference: the antibiotic and cytotoxicity screens of Wong et al. (2023)
In all, about 39,000 compounds went through this assay and about 3,300 (8.5%) were called active. The entries come from a sample that favours actives as a whole.

Test system: HepG2
Test: cytotoxicity call (relative viability < 0.9)
Settings: 10 µM

Structure (SMILES) | cytotoxicity call
COc1ccc(OC(=O)N(C)C[C@@H]2OCc3ccccc3-c3c(n(C)c4ccccc34)C(=O)N([C@@H](C)CO)C[C@H]2C)cc1 | active
OCCN(CCO)CCO | inactive
Br.COc1ccc2c(c1)C13CCCCC1C(C2)N(C)CC3 (stereo not drawn) | inactive
CC[C@@H](C)C(=O)O[C@H]1[C@H](O)[C@H]2[C@@H](CN3C[C@@H](C)CC[C@@H]3[C@@]2(C)O)[C@H]2C[C@]34O[C@]5(O)[C@@H](OC(=O)[C@@](C)(O)[C@@H](C)O)CC[C@@]3(C)[C@@H]5[C@@H](OC(C)=O)[C@@H](OC(C)=O)[C@@H]4[C@@]21O | active
CNc1ccccc1C(=O)O | inactive
O=C(O)[C@H]1[C@H](C(=O)O)[C@H]2CC[C@@H]1O2 | inactive
CC=C(C)C(=O)OC1CCC2(C)C3CCC4C5(O)CC(O)C6(O)C(CN7CC(C)CCC7C6(C)O)C5(O)CC42OC13O.Cl (stereo not drawn) | inactive
CCCCCCCCCc1ccc(O)cc1 | active
CCC(=O)OC1CCC2C3CCC4=CC(=O)CCC4(C)C3CCC12C (stereo not drawn) | inactive
CC(C)=CCC[C@]1(C)C=Cc2c(O)c3c(c(CC=C(C)C)c2O1)O[C@]12[C@H](C[C@@H]4C[C@H]1C(C)(C)O[C@]2(C/C=C(/C)C(=O)O)[C@@H]4O)C3=O | inactive
Oc1cc2c(cc1O)CNCC2 | inactive
NC[C@@H](CC(=O)O)c1ccc(Cl)cc1 | inactive
C[C@H](N)[C@H](O)c1ccc(O)c(O)c1 | inactive
CCNC1(c2cccs2)CCCCC1=O.Cl (stereo not drawn) | inactive
O=[N+]([O-])c1ccc2c3c(cccc13)CC2 | inactive
CN(C)[C@@H](CN)c1cn(C)c2ccccc12 | inactive
O=C1C=C2C(=CCO[C@@H]2O)O1 | inactive
Cc1cc2ccccc2n1CCN | inactive
NCCc1c[nH]c2ccc(C(N)=O)cc12 | inactive
COc1ccc(N=[N+]=[N-])cc1 | inactive

Structure (SMILES) | cytotoxicity call
C1CC2(CCN1)OCCO2 | inactive
CCC1(O)C(=O)OCc2c1cc1n(c2=O)Cc2cc3ccccc3nc2-1 (stereo not drawn) | active
N[C@@]1(C(=O)O)CC[C@H](C(=O)O)C1 | inactive
CC1=C2C3OC(=O)C(C)C3CCC2(C)C=CC1=O (stereo not drawn) | inactive
CC[C@@H](C)C(=O)O[C@H]1[C@H](O)[C@H]2[C@@H](CN3C[C@@H](C)CC[C@@H]3[C@@]2(C)O)[C@H]2C[C@]34O[C@]5(O)[C@@H](OC(=O)[C@@](C)(O)CC)CC[C@@]3(C)[C@@H]5[C@@H](OC(C)=O)[C@@H](OC(C)=O)[C@@H]4[C@@]21O | inactive
Cc1ccc2nc(CCN)[nH]c2c1 | inactive
[N-]=[N+]=NCc1ccccc1C[C@@]1(C(=O)N2CCCCC2)N=C(c2ccc(OCCCO)cc2)O[C@@H]1c1ccccc1N=[N+]=[N-] | inactive
CC1(C)C(=O)C=CC2(C)C1CC(O)C1(C)C2CCC2(C)C(c3ccoc3)OC(=O)C3OC321 (stereo not drawn) | active
C=CCOC(=O)[C@@H]1[C@H](C(=O)OC)N(C)[C@@H](c2ccccc2)[C@]12C(=O)Nc1ccc(I)cc12 | inactive
CO[C@H]1[C@@H](O)C[C@@H](O[C@H]2[C@@H](O)C[C@@H](O[C@H]3[C@@H](O)C[C@@H](O[C@H]4CC[C@@]5(C)[C@@H](CC[C@H]6[C@@H]5C[C@@H](O)[C@@]5(C)[C@H](C7=CC(=O)OC7)CC[C@@]65O)C4)O[C@@H]3C)O[C@@H]2C)O[C@@H]1C | active
c1ccc2c(c1)Nc1ccccc1S2 | active
Cn1c(CCN)nc2ccccc21 | inactive
[N-]=[N+]=NCC(=O)Nc1ccon1 | inactive
COC1C(O)C(C)OC(OC2CCC3(C=O)C(CCC4C3CCC3(C)C(C5=CC(=O)OC5)CCC43O)C2)C1O (stereo not drawn) | active
COc1cccc2c1C(=O)c1c(O)c3c(c(O)c1C2=O)C[C@@](O)(C(=O)CO)C[C@@H]3O[C@H]1C[C@H](N2CCO[C@H](OC)C2)[C@H](O)[C@H](C)O1 | active
Nc1ccc(-c2ccccc2)cc1 | inactive
C[C@H](CO)N1C[C@H](C)[C@H](CN(C)C(=O)Oc2cccc3ccccc23)OCc2cnnn2CCCC1=O | inactive
O=C1NC(=S)NC(=O)C1c1ccccc1 | inactive
CC(C)(C)NCC(O)c1cc(Cl)c(N)c(Cl)c1.Cl (stereo not drawn) | inactive
CC1(C)C(O)CC(=O)C2(C)C1CC(=O)C1(C)C2CCC2(C)C(c3ccoc3)OC(=O)C3OC321 (stereo not drawn) | inactive

Structure (SMILES) | cytotoxicity call
CC[C@@H](C(=O)[C@@H](C)[C@@H](O)[C@H](C)[C@@H]1O[C@@H]([C@@H](CC)C(=O)O)CC[C@@H]1C)[C@H]1O[C@]2(C=C[C@@H](O)[C@]3(CC[C@@](C)([C@H]4CC[C@](O)(CC)[C@H](C)O4)O3)O2)[C@H](C)C[C@@H]1C | inactive
CC(C)[C@H](N)C(=O)N1CCC[C@H]1B(O)O | inactive
CCC(C)C(=O)OC1CC2(C)C(c3ccoc3)OC(=O)CC23OC2(C)OC34C(OC(C)=O)C3(O)C(OC(=O)C5(C)OC5C)C5(C)CC3(O)C(C)(C5CC(=O)OC)C14O2 (stereo not drawn) | inactive
CNC(=O)Oc1ccc2c(c1)C1(C)CCN(C)C1N2C.O=C(O)c1ccccc1O (stereo not drawn) | active
CCCCCCCCCC(=O)O[C@@H]1[C@@H](C)[C@@]2(O)[C@@H](C=C(CO)C[C@]3(O)C(=O)C(C)=C[C@@H]23)[C@@H]2C(C)(C)[C@]12OC(=O)CCCCCCCCC | inactive
O[C@H]1[C@H](O)[C@@H](O)CN2CC[C@H](O)[C@H]12 | inactive
Cc1cccc(Cc2c[nH]cn2)c1C.Cl | inactive
CCC(CC)C(=O)N[C@@H]1[C@@H]2CNC[C@@H]21 | inactive
CCOCC(=O)N1C[C@H]2CNC[C@H]2C1 | inactive
CO[C@H]1C[C@H](O[C@H]2CC[C@]3(C=O)[C@H]4CC[C@]5(C)[C@@H](C6=CC(=O)OC6)CC[C@]5(O)[C@@H]4CC[C@]3(O)C2)O[C@H](C)[C@H]1O | active
Cl.NCCc1ccccc1 | inactive
OC[C@@H]1[C@@H](O)[C@H](O)[C@H]2[C@@H](O)CCN21 | inactive
NC[C@@H](CS(=O)(=O)O)c1ccc(Cl)cc1 | inactive
COc1ccc2c(c1)[nH]c1c(C)nccc12 | active
C[C@@H]1CN([C@@H](C)CO)C(=O)c2c(c3ccccc3n2C)-c2ccccc2CO[C@H]1CN(C)C(=O)Oc1ccccc1 | inactive
Nc1ccc(N2CCNCC2)cc1 | inactive
Cc1c(N)nc([C@H](CC(N)=O)NC[C@@H](N)C(N)=O)nc1C(=O)N[C@H](C(=O)N[C@@H](C)[C@H](O)[C@@H](C)C(=O)N[C@@H](C(=O)NCCc1nc(-c2nc(C(=O)NCCC[S+](C)C)cs2)cs1)[C@@H](C)O)[C@@H](O[C@H]1O[C@H](CO)[C@H](O)[C@@H](O)[C@H]1O[C@H]1O[C@H](CO)[C@@H](O)[C@H](OC(N)=O)[C@@H]1O)c1cnc[nH]1 | inactive
CC1=C[C@H]2O[C@@H]3[C@H](O)[C@@H](O[C@H]4O[C@H](CO)[C@@H](O)[C@H](O)[C@H]4O)[C@](C)([C@@]2(CO)CC1)[C@]31CO1 | active
